# In all, about 69,000 compounds went through this assay and about 8,600 (12%) showed an effect of 50% or more. For the sample, strong results were picked, then their nearest neighbours and some compounds at random.
# Test system: Plasmodium berghei
# Assay: Screen against P. berghei liver stage (PbLuc), transformed with Luciferase, at 10uM
# Assay type: functional, HepG2
# Details: tested at 10 uM
row,Compound,INHIBITION
1,COc1ccc(CC(=O)N2CC[C@@H]3CN(C)S(=O)(=O)[C@@H]3CC2)cc1,37.5%
2,Cc1nc(CO[C@H]2CN(Cc3cccs3)[C@@H]3COC[C@H]23)cs1,18.2%
3,CN(C)CCNc1c(-c2ccccc2)c(=O)c1=O,-20.1%
4,CC(Cn1cccn1)NC(=O)NCc1ccc(OC2CCCC2)nc1 (stereo unspecified),54.4%
5,Cc1noc(C)c1CN(C)c1ncnc2ccccc12,35.6%
6,COc1cccc(S(=O)(=O)N2CCCc3c(OC)nn(C)c3C2)c1,18.5%
7,Nc1c(N2CCCC2)ncnc1N1CCOCC1,7.53%
8,Cc1cnn(CC2CCCN2CC(=O)N(C)Cc2ccsc2)c1 (stereo unspecified),34.5%
9,Cc1nc(C)n(C2CCCN(C(=O)CCOCC(C)C)C2)n1 (stereo unspecified),7.27%
10,Cc1ccccc1OCCCC(=O)NC(C)c1nnc2n1CCC2 (stereo unspecified),-24.2%
11,Cc1cc(=O)n(CC(=O)NCC2CCCO2)c(-c2ccccc2)n1 (stereo unspecified),21%
12,CCCC(=O)N(C)C(c1cccc(F)c1)c1ccccn1 (stereo unspecified),13.6%
13,CN(C)Cc1cnc2n1CCN(C(=O)Cc1ccc(F)cc1)CC2,52.6%
14,CN(C)C(=O)CN1CC[C@]2(CN(CC3CC3)C[C@H]2c2ccccc2)C1=O,26.5%
15,Cn1cccc1C(=O)N1C[C@H]2CN(Cc3cccc(F)c3)C[C@H]2C1,6.27%
16,CCc1nccn1C1CCCN(C(=O)c2ccc3c(c2)nnn3C)C1 (stereo unspecified),12.7%

row,Compound,INHIBITION
1,Cc1ccc(C(=O)N2CCN(CCc3ccccc3)CC2)c(=O)[nH]1,-6.45%
2,Cc1cc(S(=O)(=O)Nc2onc(C)c2C)c(C)s1,4.1%
3,Cc1ccc(C#N)c(N2CCC(c3nccn3Cc3cscn3)CC2)n1,23.9%
4,COc1cc(N2C[C@H]3CN(C(=O)c4cnccn4)C[C@H]3C2)ncn1,-1.15%
5,Cc1cc(C)n(CC2CCCN2C(=O)c2ccc3c(c2)COC3)n1 (stereo unspecified),51.6%
6,O[C@@H]1CC(CNCC2CC2)(COc2cccnc2)C[C@@H]1O (stereo partly specified),51%
7,CCc1cnc(C)nc1N(C)CCCc1cnn(C)c1,8.31%
8,O=C(Nc1ccc(-n2cccn2)cc1)N1C[C@H](O)[C@@H](N2CCOCC2)C1,44.3%
9,CCOc1ccccc1C(=O)Nn1c(C)cc(C)cc1=O,44.1%
10,Cc1cc(C)n(CC2CN(Cc3cnc(C)s3)CCO2)n1 (stereo unspecified),28.8%
11,OCc1n[nH]c(-c2ccc(F)cc2)n1,-17%
12,CCOCC(O)CN1CCN(C(=O)c2cc(Cl)ccc2F)CC1 (stereo unspecified),-18%
13,COc1nn(C)c2c1CCCN(C(=O)c1cccc3cccnc13)C2,14%
14,COc1ccccc1N1CCC(CNCc2cccc(O)c2)C1 (stereo unspecified),37.5%
15,O=C(CN1CCOC(c2ccc(Cl)s2)C1)NCc1ccco1 (stereo unspecified),52.8%

# Source: ChEMBL document CHEMBL4513216, “Probing the Open Global Health Chemical Diversity Library for Multistage-Active Starting Points for Next-Generation Antimalarials” (ACS Infect Dis, 2020)
